Source: PubChem
Shown are actives, neighbours in structure and some others; about 3.9% of the full set was active somewhere.
VDR inh: vitamin D3 receptor (human) inhibition; VDR-SRC2-3 peptide fluorescence polarization, 2 h; Potency, µM, for the others: max response, negative = inhibition, actives largely listed as inhibitors; actives 0.93% (n = 400,000); AID 504847; also: % is scaled to controls: 0 for no effect and ±100 for the full control effect
Target sequence (P11473 whole entry, looked up): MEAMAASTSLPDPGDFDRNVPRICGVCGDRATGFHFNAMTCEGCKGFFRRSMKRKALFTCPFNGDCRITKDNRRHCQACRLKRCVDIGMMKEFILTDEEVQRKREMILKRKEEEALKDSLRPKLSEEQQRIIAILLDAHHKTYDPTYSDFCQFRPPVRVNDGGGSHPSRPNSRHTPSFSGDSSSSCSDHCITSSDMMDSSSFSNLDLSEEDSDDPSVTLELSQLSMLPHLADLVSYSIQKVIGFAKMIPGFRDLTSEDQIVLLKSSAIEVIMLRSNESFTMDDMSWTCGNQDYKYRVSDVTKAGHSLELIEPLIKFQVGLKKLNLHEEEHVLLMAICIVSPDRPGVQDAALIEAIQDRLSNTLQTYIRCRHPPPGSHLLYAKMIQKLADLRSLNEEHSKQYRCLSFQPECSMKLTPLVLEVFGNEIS
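Reagent solutions, kept cold and dark, are dispensed first; compounds are then pinned in at 23 nl, plates briefly spun, and incubated 2 h at ambient temperature. Inhibition of VDR–SRC2-3 peptide binding is read by fluorescence polarization.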
Tb PFK block: inhibitors of T. brucei phosphofructokinase | O15648 | T. brucei PFK, ADP-Glo luminescence | Potency, µM (titrated, usually from 57.5 µM), for inactives: top-dose activity, negative = inhibition, actives largely listed as inhibitors | actives 0.17% (n = 330,000);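 also: 0% = uninhibited 1x PFK enzyme wells and -100% = no-enzyme wells; nearly all actives have a fitted effect of over 60% in size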
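Luminescent ADP detection (ADP-Glo, two-step: ATP depletion then ADP-to-ATP conversion for luciferase) reported PFK activity after 45 min room-temperature reaction of 1.25 nM enzyme with 0.5 mM F6P and 0.1 mM ATP at pH 8.0.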
PLK1 PBD block: inhibitors of human PLK1 polo-box domain binding; Plk1 PBD binding of FITC phosphopeptide, fluorescence polarization; Potency, µM, for the others: max response, negative = inhibition, hits mostly inhibitors; actives 2.8% (n = 360,000); AID 720504; also: series mostly up to about 57 µM; % is scaled to controls: 0 for no effect and ±100 for the full control effect; nearly all actives have a fitted effect of over 65% in size
BRCA1 expr act: activators of BRCA1 expression; MCF7-BRCA1-FFLuc reporter, luminescence, 48 h; response scale: scaled: vehicle 0%, 10 µM genistein 100%; actives 1.1% (n = 380,000); AID 624202; Potency, µM (doses to about 46.1 µM), for the others: top-dose activation, hits mostly activators; also: nearly all actives have a fitted effect of over 80% in size
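Luminescence from a BRCA1-driven firefly luciferase in MCF7 cells was read after 48 h compound exposure at 37 C. Data normalized against DMSO and a 10microM genistein activation control, then curve-fitted across the titration.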
The depositor's hits bear a star; ? = inconclusive; . = no result given; [ ] = remark or other dose. Calls follow the shape of the dose curve; as a rule, active = well fitted curve in the direction sought with a large enough effect; inconclusive = small, poorly fitted or top-dose-only effect, or another doubt; inactive = no such curve, though single readings can be large; an effect the other way counts as inactive or inconclusive. Potency is read from the fitted curve at half-maximal effect.

SMILES	VDR inh	Tb PFK block	PLK1 PBD block	BRCA1 expr act
O=C(O)Cn1c(SCCOc2ccccc2F)nc2ccccc21	-15%	1%	19µM*	-29%
CC(C)c1ccc(C(=O)CSc2ncn[nH]2)cc1	79µM*	-29%	30µM*	14µM*
O=C(O)c1ccc(N=Cc2c(O)ccc3ccccc23)cc1	-7%	-7%	-16%	-34%
COc1ccc(-c2[nH]ncc2CN2CCC(N3CCSCC3)CC2)c(F)c1	-27%	-3%	15µM*	?
C=Cc1ccc(Cn2c(C)c(C(=O)NCc3ccc(C#N)cc3)sc2=O)cc1	.	.	0%	-17%
CCCNC(=O)CCCCn1c(=S)[nH]c2c([nH]c3ccc(OC)cc32)c1=O	?	0%	21µM*	-7%
O=C(COc1ccc(Cl)cc1Cl)c1ccc[nH]1	9%	-3%	-1%	10µM*
COc1ccc(CN(C)C(=O)/C=C/[C@H]2O[C@@H](n3cnc4c(N)ncnc43)[C@H](O)[C@@H]2O)cc1OC	.	.	-3%	19%
CCOc1ccc(N(C(C)C(=O)N2CCCC2)S(C)(=O)=O)cc1 (stereo not given)	?	1%	19µM*	-8%
COc1cc2c(cc1OC)C1O[C@](c3ccsc3)(C2)OC2=C1C(=O)OC1(CCCCC1)C2	.	2%[11.5 µM]	.	.
c1ccc(Sc2ccccn2)cc1	7%	.	-7%	0%
O=C(NCC1CCCO1)c1cccc(S(=O)(=O)Nc2ccccc2Cl)c1 (stereo not given)	.	.	-7%	-13%
CCCC(=O)Nc1ccc(Cl)c(NC(=O)CC)c1	-28%	-6%	27µM*	-2%
CCCOc1ccccc1C(=O)N(Cc1ccc(C)o1)C1CCS(=O)(=O)C1 (stereo not given)	-17%	0%	0%	-4%
N#Cc1cc2cc(Cl)ccc2[nH]c1=O	.	.	-5%	7%
CCC(C)NC(=O)C1c2ccccc2C(=O)N(c2ccc(OC)cc2)C1c1ccc(OC)cc1 (stereo not given)	?	-2%	24µM*	-40%
O=C1/C(=C\c2cc(Br)cc(Br)c2O)SC(=S)N1Cc1ccccc1	50µM*	3%	9.5µM*	-70%
CCOc1ccc(CNc2ccc(N3CCCC3)cc2)cc1	4µM*	-1%	?	-93%
S=C(NCCc1c[nH]c2ccccc12)NC1CCCCC1	13%	1%	?	11µM*
CC(/C=C/c1ccc(C)o1)=C\C(=O)O	?	-24%	-27%	8%
C[C@H](NC(=O)C1CC(=O)N(c2ccc(F)cc2)C1)C(=O)N1CCCCC1 (stereo not given in full)	-21%	-4%	24µM*	26%
C=CCOc1c(Cl)cc(CNc2ccc(C)c(Cl)c2)cc1OC	.	-1%	.	.
CCCc1ccccc1OCCNC(C)=O	?	-10%	3.4µM*	6%
CC(C)Oc1cccc(C(=O)C2CCCN(C(=O)CCc3cnn(C)c3)C2)c1 (stereo not given)	-14%	-2%	-2%	?
CCCCC(CC)COC(=O)C(C#N)=C(c1ccccc1)c1ccccc1 (stereo not given)	-21%	?	-7%	-22%
SMILES	VDR inh	Tb PFK block	PLK1 PBD block	BRCA1 expr act
COc1ccc(CN=Cc2c(C(F)(F)F)[nH][nH]c2=O)cc1	-14%	2%	27µM*	-25%
CC(=O)c1cccc(NC(=O)CCS(=O)(=O)c2cc(Br)cc3c2N(C(=O)C2CC2)CC3)c1	-9%	.	.	.
COc1ccc(OC)c(NC(=O)Nc2ccc3c(c2)OCO3)c1	0%	4%	-3%	71%
CCOc1ccccc1NC(=O)Nc1ccc2nc(N3CCN(C)CC3)cc(C)c2c1	14%	.	.	.
O=C(NC(=S)Nc1ccc2nc[nH]c2c1)c1ccccc1	3%	0%	-16%	4µM*
Cc1cn(S(=O)(=O)c2ccc(F)c(Cl)c2)cn1	0%	.	.	3%
Cc1ccc(S(=O)(=O)Nc2nc3c(s2)C(=O)CC(C)(C)C3)cc1	9%	0%	-15%	-32%
O=C(NCc1ccc(F)cc1)C1CCN(S(=O)(=O)N2CCCC2)CC1	?	-6%	12µM*	1%
CCn1c(C(=O)Nc2c(C)cccc2C)cc2sc(Cl)cc21	-3%	.	.	.
CCCCCOc1ccc(C(O)C(CN2CCOCC2)c2ccccc2)cc1 (stereo not given)	-17%	2%	27µM*	-12%
CC1CCc2c(sc3[nH]c(=S)n(C)c(=O)c23)C1 (stereo not given)	?	-7%	11µM*	22%
Cc1ccc(/C=C2\SC(=S)N(/N=C/c3cc([N+](=O)[O-])ccc3O)C2=O)o1	?	-21%	12µM*	-7%
CC(C)(C)c1ccc(C(=S)N2CCN(c3ccccc3)CC2)cc1	?	-2%	24µM*	2%
COc1cccc(C2CC(c3ccc(Cl)cc3)n3nc(N)nc3N2)c1 (stereo not given)	?	-4%	21µM*	2%
Cc1cc(/C=C2\C=Cc3ccccc32)cc(C)c1[N+](=O)[O-]	.	.	.	-44%
Cc1ccc(S(=O)(=O)c2nc(C(C)(C)C)oc2N2CCOCC2)cc1	?	1%	?	0%
NS(=O)(=O)c1cccc(NC(=O)CCCNC(=O)c2ccc(Cl)cc2)c1	34%	2%	-7%	-38%
COc1ccc(-c2nnc(-c3cccs3)o2)cc1OC	-6%	0%	-12%	5µM*
CNC(=O)C1CC(=O)N(c2ccc(OCC(=O)Nc3ccc(F)cc3)cc2)C1 (stereo not given)	-6%	.	27µM*	5%
O=C(NCc1ccccn1)Nc1ccccc1Cl	35%	-2%	-19%	66%
Cc1ccc(N(C)S(=O)(=O)c2nnc(NC(=O)C3CCCCC3)s2)cc1	7%	.	.	5%
CN=c1scc(-c2cccs2)n1/N=C/c1ccccc1O	-16%	-1%	-6%	-113%
CCN(CC)C(=S)SCC(=O)c1ccccc1	17%	-1%	-8%	7.9µM*
Cn1c2c(c3cnc4cc(Cl)ccc4c31)CNCC2	-12%	.	.	-38%
CCn1c(=O)cc(OCC(=O)NC(C)c2ccc3c(c2)OCCO3)c2ccccc21 (stereo not given)	-24%	1%	27µM*	0%
SMILES	VDR inh	Tb PFK block	PLK1 PBD block	BRCA1 expr act
Cc1ccc(-c2ccccc2NC(=O)CCl)o1	-7%	2%	-9%	-35%
NC(=O)c1ccc2[nH]ccc2c1	14%	.	.	.
FC(F)(F)c1ccc(-c2nnc(-c3cccnc3)o2)cc1	4%	1%	3%	55%
Cc1ccc(N2CC(NC(=O)C3CCCC3)CC2=O)cc1 (stereo not given)	7%	.	.	.
N#Cc1c(N2CCSCC2)nsc1-c1ccccc1Cl	3%	-4%	-20%	11µM*
COC(=O)c1scc(S(C)(=O)=O)c1-n1cccc1	-13%	0%	30µM*	23%
COc1cc([N+](=O)[O-])ccc1NC(=S)NC(=O)CC(C)(C)C	-2%	3%	27µM*	-8%
COc1cc(C=O)ccc1OCCCOc1ccccc1[N+](=O)[O-]	-7%	-4%	2%	7.1µM*
